What all share (test): NCI-60 one-dose screen, 48 h (100 = growth as untreated, 0 = no growth, -100 = all killed)
Conditions in all cases: 10 µM

Assay [1] has as its system K-562 leukemia.
Assay [2] concerns MALME-3M melanoma.
The test system of assay [3] is MDA-MB-231 breast.
Assay [4] concerns SF-268 CNS.
Assay [5] deals with SF-295 CNS.
Assay [6] deals with SF-539 CNS.
In assay [7] the test system is UACC-257 melanoma.
The test system of assay [8] is M14 melanoma.
Assay [9] relates to HCT-15 colon.
Assay [10] deals with RXF 393 renal.

This is part of a sample that, as a whole, favours compounds with a hit. Of some 83,000 tested, about 20% had one in any assay.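 Single-concentration screen, 48 h exposure, 96-well plates. Endpoint: percent growth. Below 10 = active.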 Unmarked numbers belong to inactive results. Active and inactive are the calls of the source.

As for `N=c1nc(N)ncn1-c1ccccc1`, the growth in assay [1] is 93.5%; in assay [2] it was 110%; in assay [3] it was 96.1%; in assay [4], 108%; in assay [5] it was 97.8%; in assay [6], 96.4%. The growth is 97.1% in assay [7], 106% in assay [8] and 99.1% in [9].

In the case of `COc1cc2c(cc1OCCCN1CCN(c3ncnc4ccccc34)CC1)N=CC1CCCN1C2=O` (stereo not drawn), the growth is -24.8% (active) in assay [1]; -71.7% (active) in [2]; -34.4% (active) in assay [3]; 10.3% in [4]; -20.9% (active) in [5]; -82.7% (active) in assay [6]. Moreover, the growth in assay [8] was -46.8% (active); in [9] it was 1.25% (active).

As for `COc1cc(/C=C2\Oc3cc(OCC(=O)c4ccccc4)ccc3C2=O)cc(OC)c1OC`, the growth is 105% in assay [1]; 114% in assay [2]; 95.6% in assay [3]; 105% in assay [4]; 91.5% in assay [5]; 121% in assay [6]. The figures for the growth in [7], in [8] and in assay [9] were 132%, 125% and 103%, respectively.

With `Cc1cc(O)c(C(C)(C)C)cc1Sc1cc(C(C)(C)C)c(O)cc1C`, the growth in assay [1] was 14.6%; in [2], 73.7%; in assay [3], -9.88% (active); in assay [4] it was 49.4%; in [5] it was 53.4%; in [6], 77.8%. In addition, the growth in [7] was 30.9%; in assay [8], 0.358% (active); in assay [9] it was 44.3%.

For `COc1cc(/C=N/NC(=O)c2ccccc2Nc2ccnc(C(F)(F)F)c2)ccc1O`, the growth was 90.4% in assay [1]; 121% in [2]; 112% in assay [3]; 105% in [4]; 114% in assay [5]; 112% in assay [6]. Also, the growth is 126% in [7], 89.7% in assay [8] and 106% in assay [9].

On to `CCCCN(CCCC)CCCCCCCCC(O)c1cc2ccccc2c2ccccc12` (stereo not drawn), for which the growth in assay [1] was 22.6%; in assay [2], 76.8%; in assay [3], 56.2%; in assay [4], 65.9%; in [5], 77.5%; in assay [6], 74.6%. Besides, the growth was 91.4% in assay [7], 45.7% in assay [8] and 34.6% in [9].

Consider `COc1ccc(/C(=C2/O[C@@H]([C@H]3COC(C)(C)O3)[C@H]3OC(C)(C)O[C@@H]23)c2cc(OC)c(OC)c(OC)c2)cc1O`, for which the growth was 10.2% in assay [1]; 69.6% in [2]; 54.5% in assay [3]; 37.8% in assay [4]; 77.6% in assay [5]; 21.5% in assay [6]. The growth in assay [7] is 126%; in assay [8], 19.5%; in assay [9], 32.5%.

Turning to `Cc1occc1-c1nnc(SCC(=O)c2ccc(NC(=O)CC(C)C)cc2)o1`, the growth is 86.1% in assay [1]; 89.8% in assay [2]; 105% in assay [3]; 132% in assay [4]; 104% in [5]; 101% in assay [6]. Moreover, the results for the growth in [8] and in [9] were 112% and 121%, respectively.

Turning to `COc1ccccc1CNCCN1C(=O)c2ccc3c4c(ccc(c24)C1=O)C(=O)N(CCNCc1ccccc1OC)C3=O`, the growth is -43.8% (active) in assay [1]; -92% (active) in assay [2]; -18.4% (active) in [3]; -79.5% (active) in assay [4]; -56.7% (active) in [5]; -97.3% (active) in [6]. Besides, the growth in [7] was -96.4% (active); in assay [8], -94% (active); in assay [9], -77.1% (active).

Consider `O=C(O)C(SC(C(=O)O)c1ccccc1)c1ccccc1` (stereo not drawn), for which the growth was 98.6% in [1]; 115% in assay [3]; 106% in assay [10]; 106% in [4]; 115% in assay [5]; 115% in [6]. The growth is 104% in [7], 109% in [8] and 99.8% in assay [9].

Regarding `COc1ccc2c(c1)C(=O)c1c-2c(OCCN(C)C)nc2ccccc12`, the growth was 10.2% in [1]; 67.8% in [3]; 49% in [10]; 26.6% in [4]; 18% in assay [5]; 45.9% in [6]. Besides, the growth in assay [7] was 36.2%; in [8] it was 30%; in assay [9], 20.5%.

With `CCc1ccc2c(c1)N(CCO)C1=C(C(=O)OC1)C2c1cc(OC)c(OC)c(OC)c1` (stereo not drawn), the growth in assay [1] was 10.5%; in [3] it was -28% (active); in [10] it was 53.4%; in [4], 21.7%; in assay [5], -28.4% (active); in [6], -9.69% (active). Further, the values for the growth in [7], in assay [8] and in [9] were 50.5%, 10.2% and 6.93% (active), respectively.

In the case of `Clc1ccccc1N=Cc1ccc2c(c1)OCO2`, the growth in assay [1] was 87.1%; in assay [3], 94.4%; in [10], 106%; in assay [4] it was 107%; in [5] it was 102%; in assay [6], 112%. The growth is 104% in [7], 103% in [8] and 100% in assay [9].

On to `CCN(CC)CCN1CC(=O)Nc2cc(Cl)ccc21`, for which the growth in assay [1] was 120%; in assay [3], 116%; in [10] it was 122%; in [4], 108%; in assay [5], 103%; in [6], 105%. The values for the growth in assay [7], in [8] and in assay [9] were 102%, 93.9% and 107%, respectively.

As for `COc1cc(C)ccc1C(=O)c1ccc(C)cc1OC`, the growth in assay [1] is 10%; in assay [3], 41.2%; in [10] it was -10.5% (active); in [4], 43.5%; in [5], -39.1% (active); in [6], 3.62% (active). Besides, the growth is 60.3% in [7], 12.4% in assay [8] and 36.3% in [9].

The values above are taken from PubChem BioAssay (NCI).
